Composite z-score and z-score data for ten molecules are collected here from PubChem BioAssay.

The source made the active and inactive calls.

Experiment [1] relates to Plasmodium falciparum Sir2 (PF13_0152, Sir2A). Description: pfSir2 binders on small-molecule microarrays, primary screen, biochemical, small-molecule microarray, 635 nm fluorescence (AID 1098).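 Further: score merges spot fluorescence intensity with its signal-to-noise ratio.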 The note with it: small-molecule microarray binding, fluorescence 635 nm; higher = more signal.
A short description of experiment [2]: small-molecule microarray binders of probe aDKK1, primary screen, biochemical, biotinylated probe, 635/667 nm fluorescence (AID 1099).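 Further: score merges 667nm spot fluorescence with signal to noise across triplicate slides; reference of the scale not given here.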 The note with it: higher = more signal.
Experiment [3] in a line: small-molecule microarray binders of probe aCHRDL2, primary screen, biochemical, biotinylated probe, 635/667 nm fluorescence (AID 1100). The note with it: higher = more signal.
Experiment [4] is described as follows: splicing luciferase reporter signal modulators, primary screen, spliceosome inhibition project, cell-based, HEK293, splice +/- reporter (AID 1101).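 Further: HEK293 cells carrying a splicing-competent luciferase reporter gene; test concentration not given here.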 The settings on record: luminescence, 24 h, higher = more signal, called active from +8 up or from −8 down. On the technique in general: Reporter assays use an easily measured gene product as a stand-in for the process of interest.

In experiment [5] the target is Fibroblast growth factor 10 (Homo sapiens) (UniProt O15520). Description: FGF10 binders on small-molecule microarrays, primary screen, biochemical, small-molecule microarray, 635 nm fluorescence (AID 1102). The note with it: FGF10 binding, fluorescence 635 nm, higher = more signal.
Chain of Fibroblast growth factor 10 (Homo sapiens) (O15520 whole entry, looked up): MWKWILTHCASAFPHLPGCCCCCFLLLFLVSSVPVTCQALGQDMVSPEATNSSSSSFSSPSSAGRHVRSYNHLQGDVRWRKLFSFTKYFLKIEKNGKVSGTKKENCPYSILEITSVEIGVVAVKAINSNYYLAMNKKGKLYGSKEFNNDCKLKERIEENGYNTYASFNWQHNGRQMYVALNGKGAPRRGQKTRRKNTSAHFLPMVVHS
Experiment [6] deals with glycogen synthase kinase-3 (GSK3A per assay name; protocol says GSK3B). Description: GSK3 binders on small-molecule microarrays, primary screen, biochemical, small-molecule microarray, 635 nm fluorescence, GSK3A (AID 1103). Further: the record names both GSK3A and GSK3B. The note with it: small-molecule microarray binding, fluorescence 635 nm; higher = more signal.
Experiment [7] concerns the target Epidermal growth factor receptor (Homo sapiens) (UniProt P00533). Description: EGFR binders on small-molecule microarrays, primary screen, biochemical, small-molecule microarray, 635 nm fluorescence (AID 1104).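 Further: score merges 667 nm emission intensity with spot signal to noise over triplicate slides.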 The settings on record: EGFR binding, higher = more signal.
The target of experiment [8] is Follistatin-related protein 3 (Homo sapiens) (UniProt O95633). Description: FSTL3 binders on small-molecule microarrays, primary screen, biochemical, small-molecule microarray, 635 nm fluorescence (AID 1105).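 Further: score merges emission near 667 nm and signal to noise per printed spot across three slides.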 The note with it: FSTL3 binding, higher = more signal.
Chain of Follistatin-related protein 3 (Homo sapiens) (O95633 whole entry, looked up): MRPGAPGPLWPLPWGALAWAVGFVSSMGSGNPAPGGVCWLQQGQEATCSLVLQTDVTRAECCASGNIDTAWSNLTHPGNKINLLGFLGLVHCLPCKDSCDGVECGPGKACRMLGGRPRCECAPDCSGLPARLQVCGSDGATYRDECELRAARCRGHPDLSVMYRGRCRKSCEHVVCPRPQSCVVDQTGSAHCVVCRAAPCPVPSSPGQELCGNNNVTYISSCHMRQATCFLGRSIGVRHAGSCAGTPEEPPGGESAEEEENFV
Experiment [9] has as its target Dickkopf-related protein 1 (Homo sapiens) (UniProt O94907). Description: DKK1 binders on small-molecule microarrays, primary screen, biochemical, small-molecule microarray, 635 nm fluorescence scan (AID 1106).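 Further: score merges emission near 667 nm with signal to noise over three replicate slides.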 The note with it: DKK1 binding, higher = more signal.
The subject of experiment [10] is Inhibin beta A chain (activin A). Description: INHBA (activin A) binders on microarrays, primary screen, biochemical, small-molecule microarray, 635 nm fluorescence scan (AID 1107).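 Further: mouse activin A protein probed at 4.33 µg/mL on printed slides; score merges bound-protein fluorescence near 667 nm with spot signal-to-noise.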 The note with it: small-molecule microarray binding, higher = more signal.

Chain of Epidermal growth factor receptor (Homo sapiens) (P00533 whole entry, looked up): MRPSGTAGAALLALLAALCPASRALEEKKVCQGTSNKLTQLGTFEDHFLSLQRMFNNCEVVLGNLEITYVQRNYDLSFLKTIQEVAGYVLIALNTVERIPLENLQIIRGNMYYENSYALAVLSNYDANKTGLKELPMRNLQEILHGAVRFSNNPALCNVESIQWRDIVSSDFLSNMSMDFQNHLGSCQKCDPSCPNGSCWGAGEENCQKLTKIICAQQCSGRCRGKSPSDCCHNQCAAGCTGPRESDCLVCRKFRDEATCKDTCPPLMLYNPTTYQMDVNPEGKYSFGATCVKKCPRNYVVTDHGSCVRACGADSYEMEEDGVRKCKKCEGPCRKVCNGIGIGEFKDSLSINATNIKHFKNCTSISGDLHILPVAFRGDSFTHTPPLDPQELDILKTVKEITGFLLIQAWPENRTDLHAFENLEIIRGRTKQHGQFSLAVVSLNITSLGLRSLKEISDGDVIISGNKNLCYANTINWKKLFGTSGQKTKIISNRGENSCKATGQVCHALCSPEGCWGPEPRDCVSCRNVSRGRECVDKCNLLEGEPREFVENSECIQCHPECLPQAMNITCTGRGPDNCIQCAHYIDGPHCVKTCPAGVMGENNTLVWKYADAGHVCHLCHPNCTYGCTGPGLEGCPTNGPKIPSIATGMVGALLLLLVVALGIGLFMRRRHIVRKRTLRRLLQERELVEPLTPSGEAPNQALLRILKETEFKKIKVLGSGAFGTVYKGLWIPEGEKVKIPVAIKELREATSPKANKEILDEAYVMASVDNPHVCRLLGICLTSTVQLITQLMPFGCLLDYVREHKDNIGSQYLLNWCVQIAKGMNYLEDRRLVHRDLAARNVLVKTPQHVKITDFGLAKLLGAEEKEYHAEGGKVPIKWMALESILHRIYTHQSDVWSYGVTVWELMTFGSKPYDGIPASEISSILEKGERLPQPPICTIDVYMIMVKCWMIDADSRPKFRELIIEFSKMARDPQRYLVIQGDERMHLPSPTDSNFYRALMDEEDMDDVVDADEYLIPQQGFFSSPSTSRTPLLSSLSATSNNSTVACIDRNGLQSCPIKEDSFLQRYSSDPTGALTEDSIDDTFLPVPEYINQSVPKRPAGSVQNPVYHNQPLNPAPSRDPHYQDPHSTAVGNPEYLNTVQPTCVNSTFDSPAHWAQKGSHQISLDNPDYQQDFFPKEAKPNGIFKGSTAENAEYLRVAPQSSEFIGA
Chain of Dickkopf-related protein 1 (Homo sapiens) (O94907 whole entry, looked up): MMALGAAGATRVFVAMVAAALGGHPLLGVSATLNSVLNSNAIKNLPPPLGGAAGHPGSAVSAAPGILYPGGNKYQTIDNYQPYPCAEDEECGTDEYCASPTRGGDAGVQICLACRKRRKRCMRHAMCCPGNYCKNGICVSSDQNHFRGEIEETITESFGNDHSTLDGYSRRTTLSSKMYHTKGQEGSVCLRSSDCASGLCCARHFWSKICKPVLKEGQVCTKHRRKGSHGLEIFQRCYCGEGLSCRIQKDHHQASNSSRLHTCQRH

For `CC(=O)Nc1cc(Br)ccc1C(=O)NCc1ccccc1`, the composite z-score in experiment [1] is 0.695; in [2], -0.0601; in experiment [3] it was 0.416; in experiment [5], -0.158; in [6], 0.0021; in [7], -0.274. The composite z-score in [8] was -0.187; in [9], -0.221; in [10], 0.305. Further, in experiment [4], the z-score is -0.508 (inactive).
With `COCCCNC(=O)[C@@]1(Cc2ccccc2)N=C(c2ccc(OCCCO)cc2)O[C@H]1c1ccccc1CN=[N+]=[N-]`, the composite z-score is 0.47 in [1]; 1.09 in experiment [2]; 1.32 in experiment [3]; 0.807 in [5]; 1.28 in experiment [6]; -0.105 in experiment [7]. For the same molecule, the composite z-score is 0.859 in [8], -0.172 in experiment [9] and 0.384 in [10]. Further, the z-score in [4] was -0.469 (inactive).
In the case of `COCCOC(=O)N1C(=O)[C@@]2(c3cc(C#CC4(O)CCCCCC4)ccc31)[C@H](c1ccccc1OCCO)N1[C@H](c3ccccc3)[C@H](c3ccccc3)OC(=O)[C@H]1[C@@H]2C(=O)N1CCc2cc(OC)c(OC)cc2C1`, the composite z-score in experiment [1] was determined as 1.09; in experiment [2], 0.0591; in [3], 0.179; in experiment [5], 0.99; in [6], 0.929; in experiment [7], 0.345. Further, the values for the composite z-score in experiment [8], in [9] and in [10] were 0.528, 0.0815 and -0.0614, respectively. Moreover, the z-score in experiment [4] was 0.202 (inactive).
Take `CC(=O)NCCCC[C@@H]1NC(=O)[C@H]2C[C@@H](C(=O)NCCCCCNC(=O)CS)[C@@H](c3ccc(O)cc3)N2C1=O`: the composite z-score in [1] was 0.273; in experiment [2] it was 0.143; in experiment [3], 0.762; in experiment [5], 0.157; in experiment [6], -0.252; in experiment [7], -0.578. In addition, the results for the composite z-score in experiment [8], in [9] and in [10] were -0.84, -0.186 and -0.0107, respectively. Moreover, the z-score in experiment [4] is -0.372 (inactive).
In the case of `C[N+](C)(C)CCCCCCNC(=O)[C@H]1C[C@H]2C(=O)N[C@@H](Cc3ccccc3)C(=O)N2[C@H]1c1cccc(OCCO)c1`, the composite z-score in [1] was 1.65; in experiment [2], -0.0429; in experiment [3], 0.0593; in [5], 0.985; in [6], 1.23; in experiment [7], 0.227. Besides, the values for the composite z-score in experiment [8], in [9] and in experiment [10] were 1.09, 0.707 and 0.279, respectively. The z-score in [4] is 0.264 (inactive).
As for `CCOc1cc(C(O)C2C=CC3C(=O)N(c4ccccc4)C(=O)C3N2Nc2ccc(C(C)C)cc2)ccc1O` (stereo not given), the composite z-score in [1] came out at 1.5; in experiment [2], 0.712; in experiment [3], 1.01; in experiment [5], 0.726; in experiment [6], 1.05; in experiment [7], 0.147. For the same molecule, the composite z-score in [8] is 0.912; in experiment [9], -0.332; in experiment [10] it was 0.73. For the same molecule, the z-score in experiment [4] was 0.21 (inactive).
Turning to `CN(C)CCCCNC(=O)[C@@H]1C[C@@H]2C(=O)N[C@@H](CCCCN)C(=O)N2[C@@H]1c1ccc(O)cc1`, the composite z-score in experiment [1] is 1.09; in experiment [2], -0.0238; in experiment [3], 0.309; in experiment [5], 0.41; in experiment [6], 1.07; in experiment [7], 0.606. Further, the composite z-score in [8] turned out to be 0.463; in [9], 1.26; in [10], 0.684. Also, in experiment [4], the z-score is -0.162 (inactive).
On to `O=C(NC1CC1)[C@@H]1c2ccccc2C(=O)N(C2Cc3ccccc3C2)[C@H]1c1ccc(CO)cc1`, for which the composite z-score in experiment [1] was 0.188; in experiment [2], -0.053; in experiment [3] it was 0.438; in experiment [5], 0.467; in experiment [6], 1.3; in [7], 0.473. Also, the figures for the composite z-score in [8], in experiment [9] and in experiment [10] were 0.53, 0.951 and 0.338, respectively. Besides, in [4], the z-score was 0.199 (inactive).
Turning to `COC(=O)[C@]1(Cc2ccccc2)N=C(c2ccc(OCCCO)cc2)O[C@@H]1c1ccccc1N=[N+]=[N-]`, the composite z-score is 1.54 in [1]; 0.124 in experiment [2]; 0.527 in experiment [3]; 0.79 in experiment [5]; 0.519 in experiment [6]; -0.0527 in experiment [7]. The values for the composite z-score in experiment [8], in [9] and in experiment [10] were 0.257, -0.0949 and 0.796, respectively. In addition, the z-score in [4] is -1.56 (inactive).
In the case of `CCCC=C(CCC)[C@@H](NS(=O)(=O)c1ccc(Cl)cc1)c1ccc(C(=O)OC)cc1`, the composite z-score was 0.456 in experiment [1]; 0.113 in experiment [2]; -0.461 in experiment [3]; 0.401 in experiment [5]; 0.836 in experiment [6]; 0.228 in [7]. Further, the composite z-score is -0.445 in experiment [8], 0.291 in [9] and 0.28 in experiment [10]. The z-score in experiment [4] is 0.184 (inactive).
